# An excerpt weighted towards active compounds, which were near 11% of everything screened.
# hNpr1 antagonist: antagonists of human natriuretic peptide receptor Npr1 | P16066 | Potency, µM (top dose mostly 46.3 µM), inactives show at the top dose activity change, negative = inhibition, actives largely listed as inhibitors | HEK293 hNpr1 GloSensor cGMP, ANP-stimulated luminescence | hit rate 1.6% among 76,000; calls by dose curve; note: % is set by controls: 0 for no effect and ±100 for the full control effect; nearly all actives have a fitted effect of over 60% in size
#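 HEK293 cells stably expressing human Npr1 and cGMP GloSensor pGS-40F, loaded 2 h with 2% GloSensor reagent, given compound 30 min at room temperature. Luminescence read before and 20 min after 0.1 nM hNppA.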
# HEK cytotox: kills HEK 293 cells; Potency, µM (series often up to 115 µM), without a hit: at the highest dose activity change, negative = cytotoxicity, hits mostly inhibitors; hit rate 6.6% among 94,000; AID 1345083; HEK 293 viability, ATP luminescence (CellTiter-Glo), 48-72 h; note: % is set by controls: 0 for no effect and ±100 for the full control effect; nearly all actives have a fitted effect of over 60% in size
#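 CellTiter-Glo luminescence (cellular ATP) was read after 48 or 72 hr of compound exposure at 37 degree Celsius. Cells were HEK 293 plated at 250 cells/well.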
# FLuc inh-1: inhibitors of firefly (Photinus pyralis) luciferase. P08659. purified P. pyralis luciferase, luminescence, biochemical. Potency, µM (doses to about 115 µM), actives largely listed as inhibitors. hit rate 2.5% among 76,000; note: % is set by controls: 0 for no effect and ±100 for the full control effect; nearly all actives have a fitted effect of over 65% in size
# Target sequence (P08659 whole entry, looked up): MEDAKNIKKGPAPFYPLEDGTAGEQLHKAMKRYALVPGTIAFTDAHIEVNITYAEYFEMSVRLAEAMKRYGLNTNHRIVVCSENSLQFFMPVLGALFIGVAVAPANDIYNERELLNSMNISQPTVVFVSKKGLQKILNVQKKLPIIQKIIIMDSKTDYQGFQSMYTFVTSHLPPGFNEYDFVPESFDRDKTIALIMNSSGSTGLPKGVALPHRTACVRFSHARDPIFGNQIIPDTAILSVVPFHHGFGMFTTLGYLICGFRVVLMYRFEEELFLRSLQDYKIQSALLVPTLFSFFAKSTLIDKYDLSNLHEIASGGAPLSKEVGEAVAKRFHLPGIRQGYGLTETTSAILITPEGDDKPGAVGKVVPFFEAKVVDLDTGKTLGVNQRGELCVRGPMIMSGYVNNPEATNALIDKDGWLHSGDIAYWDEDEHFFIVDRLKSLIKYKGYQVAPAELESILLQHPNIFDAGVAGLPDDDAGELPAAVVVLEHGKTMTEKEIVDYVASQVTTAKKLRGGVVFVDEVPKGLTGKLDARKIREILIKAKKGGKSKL
#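 Luminescence read by CCD imaging after purified firefly luciferase (10nM final) was added to substrate buffer holding 10uM D-luciferin and 10uM ATP, pH 7.5, pre-dosed with compound.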
# 3T3 cytotox: NIH 3T3 cell cytotoxicity; NIH 3T3 viability, CellTiter-Glo ATP luminescence, 48-72 h; hit rate 4.3% among 94,000; Potency, µM (series often up to 96.7 µM), for the others: at the top dose activity change, negative = cytotoxicity, hits mostly inhibitors; note: % is set by controls: 0 for no effect and ±100 for the full control effect; nearly all actives have a fitted effect of over 55% in size
#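 ATP-dependent luminescence (CellTiter-Glo) served as the viability signal for NIH 3T3 cells treated with compound for 48 or 72 hr at 37 °C.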
# FLuc SDR no ATP: binders stabilizing firefly luciferase, without ATP | Potency, µM (series often up to 32.7 µM), inactives show top-dose activation (signal gain), hits mostly activators | AID 1963318 | hit rate 7.8% among 1,300 | shares compounds with FLuc inh-1 | Purified FLuc-C-HiBiT, Nano-Glo HiBiT luminescence, no ATP; note: nearly all actives have a fitted effect of over 55% in size
# FLuc SDR ATP: binders stabilizing firefly luciferase, plus ATP; shares compounds with FLuc inh-1; purified FLuc-C-HiBiT + ATP, HiBiT complementation luminescence; Potency, µM (highest dose often 32.7 µM), without a hit: at the highest dose activation (gain of signal), hits mostly activators; hit rate 8.7% among 1,300;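 note: signal reports ligand binding via conformational change of the enzyme rather than luciferase catalysis; % of control where 0% means no effect; nearly all actives have a fitted effect of over 55% in size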
# FLuc inh-2: blocks firefly luciferase enzymatic activity; purified FLuc-C-HiBiT enzyme, luciferin luminescence; shares compounds with FLuc inh-1; Potency, µM (doses to about 32.7 µM), for the others: at the highest dose activity change, negative = inhibition, hits mostly inhibitors; AID 1963320; hit rate 42% among 1,300; note: % is set by controls: 0 for no effect and ±100 for the full control effect; nearly all actives have a fitted effect of over 70% in size
# An asterisk follows results filed as active; i = inactive; ? = inconclusive; / = no result given; [ ] = another dose, or the depositor's remark. Unless noted, calls come from the whole dose curve; as a rule, active = well fitted curve in the direction sought with a large enough effect; inconclusive = small, poorly fitted or top-dose-only effect, or another doubt; inactive = no such curve, though single readings can be large; an effect the other way counts as inactive or inconclusive. Potency is the fitted concentration of half-maximal effect.
SMILES,hNpr1 antagonist,HEK cytotox,FLuc inh-1,3T3 cytotox,FLuc SDR no ATP,FLuc SDR ATP,FLuc inh-2
Cn1cccc1CN1CCC2(Cc3ccccc3CNC2=O)C1 (centres undefined),/,-10%,/,-11%,/,/,/
c1ccc(C2=NOC3(CCN(Cc4cccc5ccccc45)CC3)C2)cc1,-7%,-5%,i,-16%,/,/,/
COc1cccc(CN2CCNc3cnc(OCc4cccnc4)cc3C2)c1,-24%[70.6 µM],?,i,?,/,/,/
COc1ccc(NC(=O)O[C@@H]2CO[C@H]3[C@@H]2OC[C@@H]3Nc2nccc(-c3cccs3)n2)cc1,6%,0%,?,-1%,/,/,/
O=C(Nc1ccc2c(c1)OCO2)c1cccc2c1CCN2C(=O)Nc1ccc(F)cc1,7.1µM*,?,0.71µM*,-28%,13%,0.25µM*,0.2µM*
COc1ccc(-c2cc(-c3cccnc3)c3cncn3c2)cc1OC,0%[70.6 µM],?,i,35µM*,/,/,/
Cc1nc(-c2ccccc2)n(CC(=O)Nc2ccc(F)cc2)c(=O)c1CCO,-11%,?,i,?,/,/,/
COc1cccc(-c2nnnn2[C@H]2CO[C@H]3[C@@H]2OC[C@@H]3NC(=O)c2ccccc2C(=O)O)c1,4%,-1%,i,-7%,/,/,/
Cc1cn2nc(C(=O)N3CCN(C(=O)c4ccco4)CC3)cc2c(N2CCCC2)n1,2%,-5%,i,-30%,/,/,/
O=C(NCc1cccc(C(F)(F)F)c1)c1ccc2nc(-c3cccnc3)oc2c1,/,-29%,/,-16%,/,/,/
c1ccc(Nc2cc3c(cn2)CN(Cc2ccsc2)CCN3)cc1,-25%[70.6 µM],?,10µM*,56µM*,19%[49.3 µM],15%[49.3 µM],14µM*
COc1ccc2oc(=O)c(C(=O)Nc3cccc(C(=O)O)c3)cc2c1,/,/,/,/,12µM*,0.05µM*,0.016µM*
COc1ccc(C(=O)NCCc2noc(-c3cccnc3)n2)cc1OC,2%,-23%,i,?,/,/,/
CCNC(=O)c1coc(COc2ccc3c(c2)C(c2ccc(F)cc2)N(C(=O)CC(C)C)CC3)n1 (centres undefined),-18%,?,i,?,/,/,/
COc1ccc(CNC(=O)C[C@@H]2C[C@@H](C(C)C)[C@H](CNC(=O)c3cccnc3)C=C2C)cc1,-13%,?,14µM*,?,11%,10%,7%
NC(=O)C1CCN(c2ncnc3c2cnn3-c2cccc(Cl)c2)CC1,/,/,/,/,17%,12%,-18%
COc1cccc(N2C(=O)NC(=NC3CCCCC3)C23CCN(Cc2ccc(F)cc2)CC3)c1,/,-15%,/,0%,/,/,/
O=C(NCc1ccc(F)cc1)N1CC(Oc2ccc(-c3nc(-c4ccccc4)no3)cc2)C1,0.63µM*,?,2.2µM*,-19%,16%,14%,0%
COCCN1C(=O)CS(=O)C12CCN(C(=O)c1ccc3cc[nH]c3c1)CC2 (centres undefined),3%,i,i,i,/,/,/
COc1ccc(CNc2cc3c(cn2)CN(C)CCN3)cc1OC,2%[70.6 µM],?,i,?,/,/,/
COc1ccc2cc(C3CN(C(=O)CNC(=O)C(C)C)CCO3)ccc2c1 (centres undefined),4%,-25%,8.9µM*,-19%,?,?,?
O=C(NCc1ccccc1Cl)[C@@H]1CCCN1c1nccc(Nc2ccccc2Cl)n1,/,-36%,/,-30%,/,/,/
O=C1NCCCCCCN(C(=O)Nc2ccc3c(c2)OCCO3)[C@H]2CCCC[C@@H]12,?,0%,4.5µM*,-12%,27%,?,8.8µM*
CCOC(=O)c1ccc(NC(=O)Cn2c(=O)n(CC)c(=O)c3c2cc(C)n3C)cc1,-1%,?,i,?,/,/,/
O=C(O)c1ccc(-c2noc(-c3ccccc3C(F)(F)F)n2)cc1,/,/,/,/,14%,?,?
SMILES,hNpr1 antagonist,HEK cytotox,FLuc inh-1,3T3 cytotox,FLuc SDR no ATP,FLuc SDR ATP,FLuc inh-2
Cc1ccc(Cl)cc1NC(=O)c1cc(-c2ccc3c(c2)OCCO3)on1,/,/,/,/,?,?,1.8µM*
Cc1noc(-c2ccc3c(c2)OCO3)c1C(=O)NCCc1cccc(Cl)c1,-15%,?,i,?,/,/,/
O=C(c1cc(-c2ccccc2O)on1)N1CCCCC1,/,/,/,/,24%,16%,?
Cc1ccc(NC(=O)Cn2c(-c3ccc(F)cc3)nc(C)c(CCO)c2=O)c(Cl)c1,-13%,?,i,-23%,/,/,/
CCN1c2cc(C(=O)NCc3cccc(Cl)c3)ccc2C(=O)N2CCCCCC21 (centres undefined),-18%,?,i,?,/,/,/
C[C@H](C(=O)N1CCOCC1)C1CC[C@@]2(C)Cc3sc(-c4ccccc4)nc3[C@@H](C)[C@@H]2[C@H]1O (some centres undefined),-2%,?,14µM*,?,6.2µM*,?,3.5µM*
Clc1ccc(-c2nc(C3CC3)nc3c2CCN(Cc2ccccc2)CC3)cc1,8%,-15%,i,-5%,/,/,/
CN(C)c1ccc(NC(=O)c2ccc3c(c2)N(C)C2CCCCN2C3=O)cc1 (centres undefined),-10%,?,2.8µM*,?,14%,17%,?
O=c1n(CCN2CCCC(N[S+](=O)([O-])c3cccc(C(F)(F)F)c3)C2)nc2n1CCCC2 (centres undefined),/,-2%,/,-26%,/,/,/
Cc1ccc(Cl)cc1NC(=O)Cn1ccn2nc3c(c2c1=O)CCCCC3,-5%,?,?,?,/,/,/
O=C1CCN(C(=O)C2CCN(C(=O)C3(c4ccccc4)CC3)CC2)CCCCCCN1,6%,i,i,-7%,/,/,/
CN(C)C[C@H]1O[C@H](Cc2cc(-c3ccc(F)cc3)on2)CC[C@@H]1O,-18%[70.6 µM],-29%[172 µM],i,-30%[138 µM],/,/,/
Cc1ccc(NC(=O)Nc2ccc(C)n(CC(=O)NCCC(C)C)c2=O)cc1,?,28µM*,0.56µM*,35µM*,?,?,1.1µM*
CCOC(=O)C1(Cc2cccc(OC)c2)CCCN(C(=O)CCN2CCCCO2)C1 (centres undefined),5%,-3%,i,0%,/,/,/
O=C(Cc1cccc(Cl)c1)N1CCCC(C(=O)N2CCC(N3Cc4cccn4C3=O)CC2)C1 (centres undefined),/,-20%,/,-23%,/,/,/
O=C(Cc1ccccc1F)N1CCC(Oc2cccc(F)c2)C1 (centres undefined),/,?,/,-29%,/,/,/
Cc1ccc(-n2ncc3c(N4CCN(C)CC4)ncnc32)cc1,/,/,/,/,23%,?,5.6µM*
COc1ccc(C(=O)N2CCc3ccc(C(=O)Nc4ccc5c(c4)OCCO5)cc32)cc1,?,?,3.2µM*,?,30%,?,5.6µM*
Cc1nc2ccc(-c3nc(C4CCOC4)no3)cc2s1 (centres undefined),?,?,2µM*,?,25%,?,11µM*
CC(C)CCC(=O)N1C[C@@H](CO)[C@H](c2nc(-c3ccncc3)no2)C1,3%,?,i,?,/,/,/
Cn1ncc2c(C(=O)NCCc3ccccc3F)cc(-c3ccsc3)nc21,/,-3%,/,-10%,/,/,/

# From PubChem
